Nrf2 ARE act – Nrf2 pathway activation; AREc32 ARE-luciferase reporter (MCF7-derived line), luminescence, 24 h; Potency, µM (series often up to 46.1 µM), for the others: at the highest dose activation, usual class: activators; 0.31% of 410,000 active; further: potency means the concentration at half of the fitted maximal effect; % of control where 0% means no effect; nearly all actives have a fitted effect of over 65% in size
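Steps: seed AREc32_Fluc cells (1000/well, 5% FBS OPTI-MEM); incubate overnight at 37 deg C; add 23 nL compound; incubate 24 hr; add Steady-Glo; hold 30 min RT; read luminescence.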
ELG1 DNA repair – ELG1-dependent DNA repair inhibition | HEK293T ELG1-luciferase reporter, luminescence, 16 h; DNA damage induced by 5-fluorouridine | Potency, µM (titrated, usually from 46.1 µM), for the others: top-dose activity change, negative = inhibition, most hits filed as inhibitors | 2.3% of 330,000 active | AID 504467; further: potency means the concentration at half of the fitted maximal effect; on the % scale 0 is the no-effect control and ±100 the full control effect; nearly all actives have a fitted effect of over 55% in size
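Cells (2,000 per well) received 5-fluorouridine plus test compound or DMSO and were incubated 16 hr at 37 °C, 5% CO2. Luciferase activity was read by luminescence 30 min after ONE-Glo addition; signal suppression marked inhibition of damage-induced ELG1 function.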
IL-2 act – activates IL-2 in a cell-based reporter assay; activation, % (series mostly up to about 46 µM); 0.065% of 360,000 active; IL-2 activation reporter assay, cell-based qHTS; stimulated with anti-CD3/CD4/CD28 beads; in transgenic mouse T cells; in the data active means activation above about 50%; inconclusive means mostly about 30% to 49%; further: 0% is about no effect
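EGFP and DsRed fluorescence is measured by plate cytometry in unstimulated transgenic mouse T cells exposed to compound for 60 minutes, then stimulated 18 hours at 37 degrees C with anti-CD3/anti-CD4 beads plus anti-CD28.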
BRCA1 expr up – BRCA1 expression activation; MCF7-BRCA1-FFLuc reporter, luminescence, 48 h; response scale: scaled: vehicle 0%, 10 µM genistein 100%; AID 624202; Potency, µM (series often up to 46.1 µM), without a hit: at the top dose activation, hits mostly activators; 1.1% of 380,000 active; further: potency means the concentration at half of the fitted maximal effect; nearly all actives have a fitted effect of over 80% in size
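Luminescence from a BRCA1-driven firefly luciferase in MCF7 cells was read after 48 h compound exposure at 37 C. Data normalized against DMSO and a 10microM genistein activation control, then curve-fitted across the titration.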
* marks the source's active call; other numbers are inactive results; u = inconclusive; x = no result given; [ ] = another dose, or the depositor's remark. In the library only some 3.1% were active in any assay of this set; here they are far more common. Unless noted, the call rests on the fitted dose curve; in most records, active means well fitted curve in the direction sought with a large enough effect; inconclusive means small, poorly fitted or top-dose-only effect, or another doubt; inactive means no such curve, though single readings can be large; an effect the other way counts as inactive or inconclusive.

SMILES	Nrf2 ARE act	ELG1 DNA repair	IL-2 act	BRCA1 expr up
COc1ccc2c(c1)OC[C@H]1[C@H]2N2C(=O)CN(CCc3c[nH]c4ccccc34)C(=O)[C@@]2(C)[C@H]1c1ccccc1	0%	5.8µM*	0	-42%
Cn1cc([N+](=O)[O-])c(C(=O)Nc2ccc3nc(-c4ccccc4)[nH]c3c2)n1	25µM*	u	1	4µM*
CC(C)CCn1c(=O)c2cccnc2n(CC(=O)Nc2ccc(F)cc2)c1=O	-1%	x	x	-7%
CC(=O)CSc1nc2ccccc2s1	3%	u	-2	13µM*
O=C(C1=C(Nc2ccccc2)c2ccccc2S(=O)(=O)N1)c1ccccc1	0%	16µM*	22	-25%
CCc1ccc(C2c3c(-c4cc(C)ccc4O)n[nH]c3C(=O)N2Cc2cccnc2)cc1 (configuration not stated)	-1%	x	x	x
S=C(N/N=C/c1ccco1)NC1CC2CCC1C2 (configuration not stated)	13µM*	u	1	4%
COc1ccc(NC(=O)Cn2cnc3c(nc4n3CCCCC4)c2=O)c(OC)c1	-1%	x	x	x
Cc1cc2nc(-c3cccc(NC(=O)c4cccc5ccccc45)c3)oc2cc1C	2%	x	x	x
CC(=O)N1CCc2c(sc3c2c(=O)n(CCc2ccccc2)c(=O)n3Cc2ccc(F)cc2)C1	0%	x	x	-58%
CCOC(=O)c1cccc2c1-c1ccccc1/C2=N/O	-2%	u	0	38%
Cc1cc(C(=O)CSc2nnc(Nc3ccccc3)s2)c(C)n1CC1CCCO1 (configuration not stated)	3%	18µM*	0	-24%
COc1ccc(NC(=O)C2CCCC2)cc1	0%[9.22 µM]	u	-1	20%
COC(=O)c1ccccc1NC(=O)C1=CC(c2ccc(C)cc2)=NS(=O)(=O)N1C	0%	x	x	x
O=S1(=O)C=C(N2CCOCC2)c2ccccc21	13µM*	10%	-3	-17%
Cc1ccc(-n2ncc3c(NCCc4ccccc4)ncnc32)cc1C	1%	x	x	x
CC1(C)Cc2c(c(N3CCCC3)nc3sc4c(N5CCN(CCO)CC5)ncnc4c23)CO1	3%	8.2µM*	-1	-19%
CCc1ccccc1S(=O)(=O)Cc1ccc(C(=O)N2CCN(c3ccccc3OC)CC2)o1	0%	23µM*	-3	-29%
O=C(CSc1ncccn1)Nc1ccc2c(c1)CCC2	3%	u	0	8.9µM*
c1ccc(SCc2cc(-c3ccccc3)no2)cc1	4%	u	-6	u
Nc1nnc(N)c2ccccc12	1%	17%	1	-12%
COc1c(C)cccc1C(=O)Nc1ccc(CN2CCOCC2)cc1	0%	u	0	2.5µM*
Clc1cccc2sc(N3CCOCC3)nc12	1%	x	5	16µM*
COc1ccc2oc(=N)c(C(=O)Nc3ccccc3Cl)cc2c1	9%	u	-1	4.5µM*
Cc1ccc(C(=O)N/N=C2\CCc3ccccc32)c(C)c1	1%	u	-5	u
SMILES	Nrf2 ARE act	ELG1 DNA repair	IL-2 act	BRCA1 expr up
N#Cc1ccc(Oc2nc(Nc3ccc(F)cc3)nc(N3CCCC3)n2)cc1	0%	16µM*	-1	-51%
CCN(CC)c1ccc(NC(=O)c2ccc(Br)o2)cc1	6%	u	0	2.8µM*
Cc1ccc(C)c(N2CCN(C(=O)C3CCCN(c4ncnc5c4nc4n5CCCCC4)C3)CC2)c1 (configuration not stated)	-1%	13µM*	-2	-40%
O=c1/c(=C\c2cccnc2)sc2nc3ccccc3n12	6%	u	0	13µM*
CCOC(=O)c1ccc2nc(C)cc(Nc3ccc(OC(C)C)cc3)c2c1	0%	x	x	-20%
CCCCN1C(=O)/C(=C/C=C2/CC(C)(C)CN2C)SC1=S	4%	u	21	10µM*
COc1cccc(CN(C)C(=O)c2ccc(OCC(=O)Nc3cccc(C(F)(F)F)c3)c(OC)c2)c1	-1%	15µM*	-7	-59%
O=C(NCc1cccnc1)C1CCN(C(=O)c2ccc(Cl)cc2Cl)CC1	0%	12%	-4	0%
COC(=O)c1cc(C)[nH]c2c(C)cc3nc4ccccc4c3c12	0%	18µM*	-2	-46%
CCN(CC)C(=O)c1cc(-c2ccc(Br)cc2)on1	0%	u	1	7.9µM*
COc1cc(OC)c(NC(=O)CN2C(=O)CCn3nc(-c4cccn4C)cc32)cc1Cl	1%	x	x	x

Screening results as filed in PubChem BioAssay.
